{"source": "PubChem BioAssay (NCI)", "note": "Values joined by “and” are separate entries in the source; they are usually repeats but may differ in a detail not shown here. Equal entries are not always repeated. The panel holds about 83,000 compounds, 20% with a hit somewhere; the sample as a whole holds those more often.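 Single-concentration screen, 48 h exposure, 96-well plates. Endpoint: percent growth. Below 10 = active.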 Unmarked numbers belong to inactive results. Active and inactive are the calls of the source."}
{"tested_on": "HL-60(TB) leukemia", "assay": "NCI-60 one-dose screen, 48 h (100 = growth as untreated, 0 = no growth, -100 = all killed)", "conditions": "10 µM unless noted"}
{"smiles": "O=C(N/N=C/c1ccoc1)c1[nH]c2ccc(Br)cc2c1-c1ccccc1", "growth": "-27.3% (active)"}
{"smiles": "CCOC(=O)C1NN(c2ccc(S(N)(=O)=O)cc2)c2nc3nc(-c4cccs4)cc(-c4cccs4)c3c(=O)n21", "note": "(stereo not given)", "growth": "96.2%"}
{"smiles": "NS(=O)(=O)c1ccc(Nc2nc(SCC(=O)c3ccc(F)cc3)nc3ccccc23)cc1", "growth": "63.7%"}
{"smiles": "CCOC(=O)c1ccc(Nc2nc(NN)nc(-c3ccc(OC)cc3)c2C#N)cc1", "growth": "103%"}
{"smiles": "COc1cc(OC)c2c3nc4cc(C)c(C)cc4nc3n(CCN(C)C)c2c1", "growth": "52.9%"}
{"smiles": "COc1ccc(Cc2nn(CC(=O)N/N=C/c3ccc([N+](=O)[O-])cc3)c(=O)c3c(C)noc23)cc1", "growth": "109%"}
{"smiles": "COC(=O)c1cc(C(=O)C(C)(C)C)n2c3ccccc3c3ccccc3c12", "growth": "90.4%"}
{"smiles": "O=C(c1ccc(Cl)cc1)C1[C@H](c2ccc(Br)cc2)[C@@H](c2ccccc2)NC12C(=O)Nc1ccc(Cl)cc12", "note": "(stereo not given in full)", "growth": "-45.2% (active)"}
{"smiles": "O=C(c1ccc(Cl)cc1)C1[C@H](c2ccccc2Br)[C@@H](c2ccccc2)NC12C(=O)Nc1ccccc12", "note": "(stereo not given in full)", "growth": "-2.22% (active)"}
{"smiles": "O=c1[nH]c2ccccc2cc1CSc1ccccc1Nc1nccc(-c2ccc3c(c2)OCO3)n1", "growth": "98%"}
{"smiles": "COc1cc(/C=C/C(=O)c2ccc(NC(=O)CN3C(=O)NC(C)(c4ccccc4)C3=O)cc2)cc(OC)c1OC", "note": "(stereo not given)", "growth": "-11.5% (active)"}
{"smiles": "Nc1nc2cc(-c3ccc4ncnc(NCc5ccccc5)c4c3)ccc2o1", "growth": "-43.8% (active)"}
{"smiles": "Cc1cc(C)nc(NS(=O)(=O)c2ccc(N/C(N)=N/c3nccc(-c4cccs4)n3)cc2)n1", "growth": "1.77% (active)"}
{"smiles": "Clc1ccc(-c2nc3ccc(-c4nnc(SCc5ccccc5)o4)cc3[nH]2)cc1", "growth": "51.8%"}
{"smiles": "COc1cc(/C=C/C(=O)c2ccc(NC(=O)CSc3nnc(-c4c[nH]c5ccccc45)n3-c3ccccc3)cc2)cc(OC)c1OC", "growth": "38.6%"}
{"smiles": "NS(=O)(=O)c1ccc(N=Nc2c(O)n(CC(=O)Nc3ccccc3Cl)c3ccccc23)cc1", "growth": "45.8%"}
{"smiles": "O=C(c1ccc(O)cc1)C1[C@H](c2ccc(Br)cc2)[C@@H](c2ccccc2)NC12C(=O)Nc1ccccc12", "note": "(stereo not given in full)", "growth": "50.5%"}
{"smiles": "CN1C(=O)C2(C(C#N)=C(c3ccc(Cl)cc3)Nc3c2c(-c2ccccc2)nn3-c2ccccc2)c2ccccc21", "note": "(stereo not given)", "growth": "50.3%"}
{"smiles": "COc1ccc(/C=C/c2nc3ccccc3n3c(-c4cccc([N+](=O)[O-])c4)nnc23)cc1", "growth": "-49.3% (active)"}
{"smiles": "Cc1ccc(/C(N)=N/c2sc(-c3ccccc3)nc2-c2ccccc2)cc1", "growth": "87%"}
{"smiles": "Nc1nnc(-c2cncc(Br)c2)c(-c2c[nH]c3ccc(Cl)cc23)n1", "growth": "64.3%"}
{"smiles": "CCOC(=O)c1ccc(NC(=S)NC(=O)c2cccc(NC(=O)c3ccc(C)cc3)c2)cc1", "growth": "102%"}
{"smiles": "O=C(Cn1c(/C=C/c2ccccc2)nc2ccccc2c1=O)Nc1ccc(Cl)cc1", "growth": "99.2%"}
{"smiles": "C#CCOc1cc(N(CC)CC)ccc1C(C(=O)NC(C)(C)C)N(C(=O)C1CCc2cc(F)ccc2O1)c1ccc(F)cc1F", "note": "(stereo not given)", "growth": "6.7% (active)"}
{"smiles": "CC(=O)c1ccc2c(N)c(C(=O)Nc3ccc(C(F)(F)F)cc3)sc2n1", "growth": "50%"}
{"smiles": "CN(C(=O)CN1C(=O)/C(=C/c2ccco2)SC1=S)C1CCS(=O)(=O)C1", "note": "(stereo not given)", "growth": "81.6%"}
{"smiles": "OCC1(CCCc2ccccc2)CCCN(c2nccc3ccccc23)C1", "note": "(stereo not given)", "growth": "22.7%"}
{"smiles": "Nc1ccc(-c2ccc3ncnc(N4CCc5cc(F)c(Cl)cc54)c3c2)cn1", "growth": "22.8%"}
{"smiles": "COc1cc(/C=C/C(=O)c2ccc(S(=O)(=O)NCCNc3nc(Nc4ccc(F)cc4)nc(N(C)C)n3)cc2)cc(OC)c1OC", "growth": "-4.97% (active)"}
{"smiles": "O=C(CSc1nnc(-c2ccc(-c3nc4ccc(Cl)cc4[nH]3)cc2)o1)Nc1ccc(Cl)cc1", "growth": "4.27% (active)"}
{"smiles": "COc1ccc(C(=O)NNC(=O)CSc2nc3sc4c(c3c(=O)n2-c2ccc(Cl)cc2)CCCC4)cc1", "growth": "64.5%"}
{"smiles": "O=C(c1ccc(O)cc1)C1[C@H](c2ccccc2Br)[C@@H](c2ccccc2)NC12C(=O)Nc1ccccc12", "note": "(stereo not given in full)", "growth": "19.8%"}
{"smiles": "NC1(c2ccc(-c3ccc4ncnc(NCc5ccccc5)c4c3)cn2)COC1", "growth": "113% and 106%"}
{"smiles": "C=CC[N+](C)(C)CCn1c2ccccc2c2nc3cc(C)c(C)cc3nc21", "growth": "97.7%"}
{"smiles": "Cc1noc2c(Cc3ccccc3)nn(CC(=O)N/N=C/c3ccc(Br)cc3)c(=O)c12", "growth": "100%"}
{"smiles": "CCCn1c(=O)c2[nH]c(-c3ccc(OCc4nc5ccccc5[nH]4)cc3)nc2n(CCC)c1=O", "growth": "85.3%"}
{"smiles": "COc1cc(CNC(=O)C[C@H](C)CCC=C(C)C)ccc1OCc1cn(-c2ccccc2Cl)nn1", "growth": "41.1%"}
{"smiles": "O=C(N/N=C/c1ccc(-c2ccc(O)cc2)o1)c1[nH]c2ccc(Br)cc2c1-c1ccccc1", "growth": "-20.6% (active)"}
{"smiles": "O=C1NC(=NC23CC4CC(CC(C4)C2)C3)N/C1=C\\c1ccc2ncccc2c1", "growth": "-11.2% (active)"}
{"smiles": "COc1ccc(N(C)c2cc(C#N)nc3ccccc23)cc1N", "growth": "-10% (active)"}
